Shiga inhibitor – blocks Shiga toxin action in Vero cells | 290,000 compounds, 9.2% hits | Vero cells, Shiga toxin protein synthesis inhibition reporter | inhibition, % at 38.7 µM; in the data active means inhibition mostly above about 28%, no sharp cut-off; inactive means mostly below about 43%; further: 0% is about no effect
Pf growth 96h – P. falciparum growth inhibition at 96 hours; 320,000 compounds, 6.9% hits; P. falciparum luciferase reporter growth, 96 h; Potency, µM (series often up to 28.7 µM), without a hit: at the highest dose activity change, negative = inhibition, usual class: inhibitors; further: potency means the concentration at half of the fitted maximal effect; on the % scale 0 is the no-effect control and ±100 the full control effect
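Parasite growth measured via integrated firefly luciferase reporter in P. falciparum. Infected erythrocytes at 2% hematocrit, 0.05% parasitemia final were treated 96 hours at 37 C under 5% CO2, and luminescence was read.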
NS1 inh – influenza NS1 inhibition | Potency, µM (doses to about 46.1 µM), for the others: at the top dose activity, positive = more growth | 270,000 compounds, 0.4% hits; calls by dose curve; further: potency means the concentration at half of the fitted maximal effect; actives are rising curves; nearly all actives have a fitted effect of over 50% in size
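Read-out: OD600 growth recovery of NS1-expressing budding yeast. Cells grown overnight at 30C in -URA glucose medium, washed, resuspended and diluted 1:100 in 2% galactose assay medium, pH 6.0. Same strain lacking NS1 served as positive control.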
Cycloheximide cs – counter-screen hit for Shiga toxin inhibitors, cycloheximide; cell reporter, cycloheximide protein synthesis inhibition counterscreen; max response, %; 300,000 compounds, 12% hits; AID 2314; in the data active means max response mostly above about 13%, no sharp cut-off; inactive means mostly below about 14%; further: read at 38.3 µM for the half of the compounds with a filed dose; 0% is about no effect
Pf growth 48h – P. falciparum growth inhibition at 48 hours (one generation). P. falciparum luciferase growth in erythrocytes, 48 h. Potency, µM (top dose mostly 28.7 µM), without a hit: at the top dose activity change, negative = inhibition, usual class: inhibitors. 310,000 compounds, 5.9% hits. AID 504832; further: potency means the concentration at half of the fitted maximal effect; on the % scale 0 is the no-effect control and ±100 the full control effect
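Parasite viability was followed by luminescence of a genomically integrated firefly luciferase. Cultures held 0.1% parasitemia at 2% hematocrit (final), incubated under 5% CO2 at 37 C.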
FBPA Giardia inh – Giardia lamblia aldolase inhibition | AID 2451 | purified Giardia FBPA | Potency, µM (doses to about 59.6 µM), without a hit: at the highest dose activity, negative = inhibition, hits mostly inhibitors | A8B2U2 | 290,000 compounds, 0.71% hits; further: potency means the concentration at half of the fitted maximal effect; on the % scale 0 is the no-effect control and ±100 the full control effect; nearly all actives have a fitted effect of over 55% in size
Target sequence (A8B2U2 whole entry, looked up): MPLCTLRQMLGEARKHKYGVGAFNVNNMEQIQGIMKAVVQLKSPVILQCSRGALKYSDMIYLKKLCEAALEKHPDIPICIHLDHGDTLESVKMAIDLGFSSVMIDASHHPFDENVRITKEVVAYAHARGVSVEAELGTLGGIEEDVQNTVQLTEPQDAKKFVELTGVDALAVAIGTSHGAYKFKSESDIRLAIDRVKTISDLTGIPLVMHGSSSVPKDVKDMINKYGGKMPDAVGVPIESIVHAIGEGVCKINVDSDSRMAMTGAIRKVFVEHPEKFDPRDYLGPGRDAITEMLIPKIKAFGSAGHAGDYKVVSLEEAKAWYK
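40 nM FBPA preincubated 10 min at RT with compound (up to 57.5 uM final), then substrate plus GAPDH/TPI/NAD/arsenate coupling and diaphorase/resazurin added. Fluorescence read after 20 min at RT, 525/598 nm.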
* = called active by the depositor; ? = inconclusive; / = no result shown; + = active, no number; [ ] = another dose, or the depositor's remark. Shown are actives, neighbours in structure and some others; about 21% of the full set was active somewhere. Unless noted, the call rests on the fitted dose curve; in most records, active means well fitted curve in the direction sought with a large enough effect; inconclusive means small, poorly fitted or top-dose-only effect, or another doubt; inactive means no such curve, though single readings can be large; an effect the other way counts as inactive or inconclusive.

SMILES	Shiga inhibitor	Pf growth 96h	NS1 inh	Cycloheximide cs	Pf growth 48h	FBPA Giardia inh
COc1ccc(N(CC(=O)NCc2ccc3c(c2)OCO3)C(=O)CCC(=O)Nc2ccccn2)cc1	21.3	53.9%	6.7%	-0.7	12.2%	-2.2%
O=C(NCCc1ccccc1)/C(=N\O)c1ccccc1	52.2*	22.7%	2.8%	45.4*	84.3%	1.5%
Cc1ccc(N(C(=O)CNC(=O)c2ccco2)C(C(=O)NC2CCCC2)c2ccncc2)c(C)c1 (stereo unspecified)	-11.5	14.0%	-29.3%	-2.9	-28.9%	7.8%
COc1ccc(/C=C2\SC(=S)N(CCCC(=O)N3CCCCC3CCO)C2=O)cc1 (stereo unspecified)	1.1	8.28µM*	-34.2%	-1.7	?	/
CSCCC(=O)N1CCC(n2nccc2NC(=O)CCc2ccccc2)CC1	18.2	23.3%	11.5%	11.4	15.3%	/
CCOC(=O)c1[nH]c(C)c(CN(Cc2ccco2)C(=O)C(F)(F)F)c1C	-5.2	1.1%	-11.8%	-2.6	10.4µM*	4.7%
O=C(c1ccc2c(=O)n3c(nc2c1)CCCCC3)N1CCCCC1	-1.2	-23.0%	4.8%	20.7*	20.8%	/
COc1cc(CO)ccc1Oc1nc2ccccc2n2cnnc12	28.6	2.9%	-0.7%	6.2	8.6%	0.2%
CCCCC(CCC(=O)O)(C(=O)OCC)c1csc(Nc2ccc(C)cc2)n1 (stereo unspecified)	3.3	4.65µM*	2.8%	8.0	-1.1%	-5.9%
COC(=O)c1c(C)[nH]c(C(=O)/C=C/c2ccccc2F)c1C	62.2*	161.5%	0.6%	28.8*	147.6%	0.6%
C/C(=N\NC(N)=O)c1ccccc1	18.5	19.8%	-2.4%	-4.1	11.3%	3.5%
C/C(Cn1nnc([N+](=O)[O-])n1)=N\NC(=O)c1cccc(Cl)c1	43.6*	11.7µM*	3.5%	20.2*	?	?
COC(=O)c1ccc(NC(=O)CCN2C(=O)C3CC=CCC3C2=O)cc1 (stereo unspecified)	/	?	/	/	24.5%	/
CCC(C)NC(=O)C1CCC(CNS(=O)(=O)c2ccc3c(c2)N(C(C)=O)CCO3)CC1 (stereo unspecified)	-6.9	-8.0%	2.8%	-8.5	-13.3%	/
Cc1cccc(N2CCN(C(=O)c3ccoc3C)CC2)c1C	31.7	43.4%	-4.3%	-10.1	-2.7%	10.5%
CN(Cc1ccccc1)C(=O)c1nc[nH]c1C(=O)N(C)Cc1ccccc1	/	?	/	/	43.0%	/
CCOc1ccccc1/C=C(/C#N)C(N)=O	-4.1	?	?	1.0	3.6%	-6.5%
COc1ccc(-c2noc(-c3ccccc3C(=O)Nc3cccnc3)n2)cc1	26.6	-0.9%	-8.2%	6.0	?	0.4%
COc1ccc(C2=NN(C(=O)c3ccc(Cl)c([N+](=O)[O-])c3)C(c3ccccc3)C2)cc1 (stereo unspecified)	-10.6	-7.6%	29.1%	-4.2	-13.7%	-6.0%
CN(Cc1ccccc1)C(=O)COC(=O)C1CCN(S(=O)(=O)c2ccc(Cl)c(C(F)(F)F)c2)CC1	/	?	/	/	-17.4%	/
CC(CCc1ccccc1)NC(=O)C(=O)N1CCOCC1 (stereo unspecified)	-18.9	39.1%	0.2%	0.6	1.0%	7.5%
Cc1ccc(N(CC(=O)Nc2ccccc2-c2ccccc2)S(=O)(=O)c2ccccc2)cc1	-4.0	6.57µM*	?	1.0	?	-5.9%
CC(C)Nc1nnc(SCC(=O)Nc2ccc3c(c2)C(=O)c2ccccc2C3=O)s1	70.1*	?	9.8%	40.8*	41.2%	-6.3%
COc1ccc2c(C)nc(Nc3nc(C)cc(C)n3)nc2c1	-7.4	4.65µM*	8.1%	2.2	13.1µM*	-25.7%
CCn1c(SCC(=O)Nc2ccc(OC)cc2)nc2nc3c(cc2c1=O)COC(C)(C)C3	-6.8	?	-1.3%	0.6	?	-11.7%
SMILES	Shiga inhibitor	Pf growth 96h	NS1 inh	Cycloheximide cs	Pf growth 48h	FBPA Giardia inh
COc1cc(NC(=O)c2cc(C)nc3ccccc23)cc(OC)c1OC	-3.2	-5.3%	/	-3.4	-20.6%	14.3%
COc1ccc(C2CC(c3ccc(Cl)cc3)=NN2C(C)=O)cc1 (stereo unspecified)	29.6*	?	-8.7%	34.2*	9.1%	8.2%
COc1cccc(Nc2ncc3nc(C)c(=O)n(-c4ccccc4)c3n2)c1	/	/	/	/	/	-8.5%
CCN(CC)C(=S)NC(=O)c1ccc(Cl)cc1Cl	22.2	-27.0%	-92.5%	-2.6	/	-12.4%
CCOC(=O)N/N=C1/C[C@@H](O)[C@@H](O)[C@@H]2[C@@H]3C(=O)N(C(C)(C)C)C(=O)[C@H]3CC[C@H]12	/	/	/	/	/	1.7%[12.9 µM]
Cc1cc(SCC(=O)Nc2ccc(O)cc2)n2nc(C)c(-c3ccccc3)c2n1	20.6	2.0%	-6.1%	1.6	-3.8%	0.1%
COc1ccccc1NC(=O)Cn1cnc2sc(C)c(S(=O)(=O)N3CCCCC3)c2c1=O	-14.5	0.522µM*	-4.7%	-3.4	-22.1%	7.8%
c1ccc(SCCCCN2CCOCC2)cc1	41.5	?	-16.5%	15.0*	?	?
COc1cc(CN2CCCC(CO)(Cc3ccccc3)C2)ccc1O (stereo unspecified)	/	10.4µM*	?	-1.0	16.4%	2.1%
NC(C(=O)O)C(c1ccccc1)C(F)F (stereo unspecified)	14.0	60.5%	0.8%	3.6	13.0%	?
Cc1cc(-c2ccccc2)nc2cc(C(=O)NCCCn3ccnc3)nn12	-0.7	?	2.1%	-1.2	-28.2%	5.3%
Cc1cc(NC(=O)C2CCCCC2)ccc1NC(=O)c1ccccc1Cl	-5.3	-6.2%	-5.9%	-1.5	12.0%	2.7%
CCC(=O)NS(=O)(=O)c1cccnc1Nc1ccc(Cl)cc1	14.5	/	0.0%	0.7	17.5%	15.0%
Oc1ccccc1-c1csc(-c2ccccc2)n1	158.5*	-9.7%	/	75.0*	443.1%	-2.5%
CCOc1ccc(/C=N/Nc2cc(N3CCOCC3)nc(C)n2)c(O)c1	-6.8	6.57µM*	-4.1%	-2.5	-7.0%	7.9%
O=C(NCc1ccco1)c1ccc(COc2cc(Cl)ccc2Cl)cc1	69.2*	?	2.0%	23.9*	5.22µM*	4.1%
O=C1C2CCCCN2C(=O)N1CCCCN1CCN(c2ccccc2Oc2ccccc2)CC1 (stereo unspecified)	-10.3	?	-8.1%	-1.9	?	-26.0%
C=CCn1c(SCC(=O)NCC(c2ccccc2)N(C)C)nnc1C1CCCCC1 (stereo unspecified)	/	-13.9%	/	/	?	/
Fc1ccc2c(c1)[C@H]1OCC[C@H]1[C@@H](c1ccco1)N2	8.2	-22.4%	-7.8%	4.6	22.1%	4.1%
Nc1nc(NC(=O)c2ccccc2Cl)nn1-c1ccccc1	19.1	?	1.8%	12.6	20.5%	-1.7%
O=C(N/C(=C/c1ccc2c(c1)OCO2)C(=O)N1CCOCC1)c1cccs1	-11.4	-6.9%	-4.1%	-1.4	10.5%	0.5%
O=C(Nc1cccc(S(=O)(=O)N2CCCC2)c1)c1ccc2ccccc2n1	-2.5	?	0.7%	5.3	?	-9.7%
Cc1cc(C)cc(N2C(=O)CN(Cc3sccc3C)C2=S)c1	2.3	?	16.8%	-2.6	9.28µM*	5.4%
N#Cc1c(-c2ccc(F)cc2)noc1N	23.1	/	-75.1%	6.4	/	2.7%
CCCN1Cc2cccc(C(=O)Nc3ccc(-c4nc5ccccc5[nH]4)cc3)c2C1=O	8.3	-13.4%	12.6%	18.2*	2.33µM*	4.3%
